PubChem BioAssay (NCI)
The panel holds about 79,000 compounds, 15% with a hit somewhere; the sample as a whole holds those more often. No stated cut-off is given here; in the data, active means growth inhibition above about 70%; inactive means the rest.

Key:
[1] = NCI Yeast Anticancer Drug Screen. Data for the rad50 strain (AID 155);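 further: 0% = growth of vehicle-only cultures of the same strain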; conditions: S. cerevisiae rad50 strain growth inhibition; at 50.0 µM; stronger effect = higher value
Method in brief: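 Growth of the mutant yeast was measured after compound exposure and referenced to vehicle-treated cultures.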

[2] = NCI Yeast Anticancer Drug Screen. Data for the mec2-1 strain (AID 157); conditions: S. cerevisiae mec2-1 strain, at 50.0 µM, stronger effect = higher value
Method in brief: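 Vehicle-treated cultures served as reference for growth inhibition of compound-exposed mec2-1 yeast.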

[3] = NCI Yeast Anticancer Drug Screen. Data for the sgs1 mgt1 strain (AID 161);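 further: 0% = growth of cultures given vehicle only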; conditions: S. cerevisiae sgs1 mgt1 strain, at 50.0 µM, stronger effect = higher value
Method in brief: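 Inhibition of yeast growth, normalised to vehicle-treated controls, is reported for a strain bearing genetic alterations in DNA damage repair.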

[4] = NCI Yeast Anticancer Drug Screen. Data for the cln2 rad14 strain (AID 165);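 further: 0% = growth equal to vehicle treated cultures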; conditions: S. cerevisiae cln2 rad14 strain, at 50.0 µM, stronger effect = higher value
Method in brief: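 Each compound was tested on cln2 rad14 yeast. Inhibition of growth was calculated against vehicle-exposed controls.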

[5] = NCI Yeast Anticancer Drug Screen. Data for the bub3 strain (AID 167); conditions: S. cerevisiae bub3 mutant strain, at 50.0 µM, stronger effect = higher value
Method in brief: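 Whole-cell yeast assay. The mutant strain was incubated with compounds, and growth inhibition was determined by comparison with vehicle-treated cells.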

[6] = NCI Yeast Anticancer Drug Screen. Data for the mlh1 rad18 strain (AID 175); conditions: S. cerevisiae mlh1 rad18 strain growth inhibition; at 50.0 µM; stronger effect = higher value
Method in brief: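 Vehicle-treated cultures served as the reference for growth inhibition in a yeast strain carrying DNA damage repair alterations exposed to each compound.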

Measured: growth inhibition

CCCNCC(O)c1cc(C(F)(F)F)nc2c(C(F)(F)F)cccc12 (stereo not given)
inactive: [1] 29.4% | [2] -0.15% | [3] 2.25% | [4] -25.4% | [5] 0.6% | [6] 19.1%

O=C1CCCCCCCC(=O)Nc2ccc3nc4ccccc4c(c3c2)SCCCCCCCCCCCCSc2c3ccccc3nc3ccc(cc23)N1
inactive: [1] -9.85% | [2] -6.5% | [3] -20.9% | [4] -9.15% | [5] -3.2% | [6] -10.3%

COc1cc(C)c2cccc(C)c2n1
inactive: [1] 6.6% | [2] 3.85% | [3] -0.4% | [4] -32.2% | [5] -8.8% | [6] 8.7%

Cc1c(C#N)c2n(c1C)CC(=O)N2
inactive: [1] 7.85% | [2] 0.45% | [3] 2.8% | [4] -0.85% | [5] -20.4% | [6] -33.9%

O=C(Cn1ccnc1[N+](=O)[O-])c1ccc(F)cc1
inactive: [1] 62.8% | [2] -13.9% | [3] 33.9% | [4] 4.6% | [5] -9.9% | [6] 13.3%

CCc1ccc(NC(=S)NC(=O)c2ccccc2OC)cc1
inactive: [1] 10.6% | [2] 7.05% | [3] 9.3% | [4] 21.1% | [5] 20.4% | [6] 3.95%

Cc1nn(-c2ccccc2)c2c1N=C(C(=O)O)CC(c1ccccc1)=N2
inactive: [1] 18.7% | [2] 25.9% | [3] 23.9% | [4] 28.1% | [5] 16.7% | [6] 13.8%

O=c1ccc2c([nH]1)CCCC2
inactive: [1] -8.25% | [2] -8.25% | [3] -30.9% | [4] 1.35% | [5] -9.15% | [6] 0.55%

CCOC(=O)c1cn2c(nc1=O)N[C@H]1CCCC[C@@H]12
inactive: [1] 37.8% | [2] 11.1% | [3] 0.4% | [4] -2.45% | [5] 8.4% | [6] -1%

O=C(Nc1ccccc1)c1cccnc1
inactive: [1] -4% | [2] -18.4% | [3] -0.2% | [4] -13.9% | [5] -2.75% | [6] -2.65%

OC(c1ccccc1)c1c(-c2ccccc2)[nH]c(-c2ccccc2)c1C(O)c1ccccc1 (stereo not given)
inactive: [1] 1% | [2] 14.8% | [3] -6.5% | [4] 22.2% | [5] -23.3% | [6] -6.9%

O=[N+]([O-])c1ccc(SCN(CSc2ccc([N+](=O)[O-])cc2)Cc2ccccc2)cc1
inactive: [1] -6.35% | [2] -6.85% | [3] -1.2% | [4] -17.4% | [5] 4.65% | [6] -7%

CCCCCCC(c1ccc(N(C)C)cc1)c1ccc(N(C)C)cc1
inactive: [1] -6.95% | [2] 15.7% | [3] -4.45% | [4] 13.1% | [5] 24.9% | [6] 29.9%

Oc1ccc(Cl)cc1/C=N/NC(=S)Nc1cccc2cccnc12
inactive: [1] 24.1% | [2] 12.6% | [3] 10.7% | [4] 20.6% | [5] 20.1% | [6] 15.7%

NC(=S)c1ccc[n+]([O-])c1
inactive: [1] 15.6% | [2] 10.1% | [3] 20.2% | [4] -13.7% | [5] 6.9% | [6] 6.85%

COC(=O)C(=O)/C(=C\N1C(=O)CC(=O)NC1=S)C(=O)c1ccc([N+](=O)[O-])cc1
inactive: [1] 17.9% | [2] -0.4% | [3] 9.6% | [4] 1.5% | [5] -5.25% | [6] 6%

CC(C)C(C(N)=O)C(C)C
inactive: [1] 3.6% | [2] -6.4% | [3] -3.65% | [4] 10.7% | [5] 0% | [6] -1.2%

CCOC(=O)CC1C(C)C(C)NC(C)C1C (stereo not given)
inactive: [1] -1.85% | [2] -24.3% | [3] -20.2% | [4] 12.1% | [5] 2.95% | [6] 5.75%

N[C@@H](Cc1ccccc1)C(=O)NCCNC(=O)[C@@H](N)Cc1ccccc1
inactive: [1] -13.1% | [2] -3.25% | [3] -8.85% | [4] 17.2% | [5] -0.7% | [6] 3.45%

C/C(CC(C)(C)C)=N/NS(=O)(=O)c1ccc(C)cc1
inactive: [1] 7.7% | [2] -1.6% | [3] 9.8% | [4] 1.75% | [5] 5.45% | [6] 12.7%
